Compounds with a hit are over-represented: about 9.9% of the library has one in this group of screens.
HPGD inh: HPGD (human) dehydrogenase inhibition; P15428; purified HPGD, NADH fluorescence kinetic, PGE2 substrate; Potency, µM, for the others: top-dose activity change, negative = inhibition, usual class: inhibitors; 4.3% of 150,000 active; AID 894; active = well fitted inhibition curve with a large enough effect, not every such curve was filed as active; inconclusive = small, poorly fitted or top-dose-only effect, or another doubt; inactive = no such curve, though single readings can be large or run the other way
Target sequence (P15428 whole entry, looked up): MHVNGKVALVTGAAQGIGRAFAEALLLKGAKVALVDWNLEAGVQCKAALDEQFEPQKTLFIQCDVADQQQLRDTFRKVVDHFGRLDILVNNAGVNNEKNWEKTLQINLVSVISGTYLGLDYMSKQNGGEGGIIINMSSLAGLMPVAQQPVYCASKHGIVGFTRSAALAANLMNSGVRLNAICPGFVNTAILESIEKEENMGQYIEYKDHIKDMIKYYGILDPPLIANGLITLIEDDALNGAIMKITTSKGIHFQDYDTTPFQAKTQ
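20 nM HPGD preincubated 15 min at room temperature with compound in 50 mM Tris-HCl pH 8, 0.01% Tween 20. Started with 1 mM NAD+ and 30 uM prostaglandin E2; NADH fluorescence (360/450 nm) read 5 times over 30-s intervals, last minus first.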
Tau fibril FP: blocks human tau fibril formation measured by polarization; P10636; K18 P301L tau heparin fibrillization, Alexa594 FP, 6 h; Potency, µM (series often up to 57.7 µM), inactives show at the top dose activity, negative = inhibition, actives largely listed as inhibitors; 0.39% of 280,000 active; note: nearly all actives have a fitted effect of over 55% in size
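Heparin (20 uM) drove fibril formation of recombinant tau K18 P301L, 15 uM unlabeled with 0.24 uM Alexa 594 label, for 6 hr at 37 C in 100 mM sodium acetate pH 7. Fluorescence polarization (555/632 nm) read 1 hr after 30 uM ThT.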
Tau fibril ThT: tau fibrillization inhibition (ThT binding) | Potency, µM (doses to about 57.4 µM), for the others: at the top dose activity, negative = inhibition, most hits filed as inhibitors | recombinant tau K18 P301L, heparin-induced fibrillization, ThT fluorescence | P10636 | 2.1% of 270,000 active; note: nearly all actives have a fitted effect of over 55% in size
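Fibril formation assay: tau K18 P301L at 15 uM with trace Alexa 594 label, heparin inducer 20 uM, pH 7 sodium acetate buffer, 37 C for 6 hr; endpoint ThT signal.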
ALDH1A1 inh: inhibitors of human aldehyde dehydrogenase 1A1 | Purified ALDH1A1, NADH fluorescence, propionaldehyde substrate | Potency, µM (titrated, usually from 75.3 µM), without a hit: at the highest dose activity, negative = inhibition, actives largely listed as inhibitors | P00352 | 7.3% of 220,000 active; active = well fitted inhibition curve with a large enough effect, not every such curve was filed as active; inconclusive = small, poorly fitted or top-dose-only effect, or another doubt; inactive = no such curve, though single readings can be large or run the other way;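 note: plate controls were no enzyme wells and a reference inhibitor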
Target sequence (P00352 whole entry, looked up): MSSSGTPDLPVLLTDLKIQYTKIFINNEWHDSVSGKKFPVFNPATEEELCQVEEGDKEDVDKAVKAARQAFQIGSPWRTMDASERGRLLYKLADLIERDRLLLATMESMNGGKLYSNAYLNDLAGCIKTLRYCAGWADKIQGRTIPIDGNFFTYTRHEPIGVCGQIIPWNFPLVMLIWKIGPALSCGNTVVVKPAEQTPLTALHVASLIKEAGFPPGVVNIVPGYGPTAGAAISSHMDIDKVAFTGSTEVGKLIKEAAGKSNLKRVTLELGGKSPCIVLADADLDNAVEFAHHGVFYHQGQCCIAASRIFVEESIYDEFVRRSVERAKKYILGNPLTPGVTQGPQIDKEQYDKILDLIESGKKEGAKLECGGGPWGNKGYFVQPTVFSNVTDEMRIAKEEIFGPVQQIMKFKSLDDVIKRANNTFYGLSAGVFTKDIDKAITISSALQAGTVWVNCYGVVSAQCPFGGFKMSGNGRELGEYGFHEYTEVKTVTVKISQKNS
Tau fluor cs: counter-screen for tau fibril formation inhibitors | tau K18 P301L (four-repeat tau fragment) Alexa594 fluorescence, heparin fibrillization | 0.93% of 280,000 active | Potency, µM (doses to about 57.7 µM), for inactives: top-dose activity change, negative = decrease; note: nearly all actives have a fitted effect of over 55% in size
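Human K18 P301L tau (15 uM unlabeled plus 0.24 uM Alexa 594-labeled, final) in 100 mM sodium acetate pH 7 was mixed with compound and 20 uM heparin and incubated 6 hr at 37 C.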
JMJD2E inh: blocks human JMJD2E demethylase activity. B2RXH2. JMJD2E catalytic domain, FDH-coupled NADH fluorescence (FDH is formaldehyde dehydrogenase). Potency, µM (top dose mostly 57.1 µM), for inactives: at the highest dose activity change, negative = inhibition, most hits filed as inhibitors. 1.6% of 230,000 active. AID 2147; active = well fitted inhibition curve with a large enough effect, not every such curve was filed as active; inconclusive = small, poorly fitted or top-dose-only effect, or another doubt; inactive = no such curve, though single readings can be large or run the other way;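 note: 0% = wells with enzyme and -100% = buffer wells without enzyme; nearly all actives have a fitted effect of over 50% in size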
Starred values were filed as active, the others as inactive; ? = inconclusive; . = no result given; [ ] = remark or other dose. Unless noted, calls come from the whole dose curve; as a rule, active = well fitted curve in the direction sought with a large enough effect; inconclusive = small, poorly fitted or top-dose-only effect, or another doubt; inactive = no such curve, though single readings can be large; an effect the other way counts as inactive or inconclusive. Unless noted, % is set by controls: 0 for no effect and ±100 for the full control effect; potency is the fitted concentration of half-maximal effect.

SMILES	HPGD inh	Tau fibril FP	Tau fibril ThT	ALDH1A1 inh	Tau fluor cs	JMJD2E inh
CCNC(=S)/C(=C(/[O-])c1ccc([N+](=O)[O-])cc1)[n+]1ccccc1	.	0.0%	?	?	-15.9%	-5.7%
Nc1nnc(/C=C/c2ccccc2)s1	.	-2.4%	-7.4%	?	-5.5%	?
Cc1onc(-c2c(F)cccc2Cl)c1C(=O)ONC(=O)c1ccco1	.	-15.7%	.	.	-3.2%	?
COc1ccccc1N1CCN(C(=O)c2cc(-c3ccc4c(c3)OCO4)on2)CC1	-28.8%	2.4%	?	?	-9.1%	3.8%
COc1ccc(C2c3sc(=O)[nH]c3SC3C(=O)N(c4ccccc4)C(=O)C32)cc1 (stereo unspecified)	-5.8%	-6.2%	?	22.4µM*	-22.2%	-4.9%
N#Cc1ccccc1NC(=O)C(=O)NCC(c1ccc2c(c1)OCO2)N1CCOCC1 (stereo unspecified)	.	3.4%	4.6%	.	3.4%	.
CCOc1ccccc1-c1nc(C(N)=O)c2c(n1)n(-c1ccc3c(c1)OCO3)c(=O)n2C	.	5.1%	2.9%	.	9.0%	.
COc1ccc(NC(=O)COC(=O)/C=C/C(=O)OCC(=O)Nc2ccc(OC)c(Cl)c2)cc1Cl	-14.1%	9.7%	0.4%	11.2µM*	-1.5%	1.4%
N#C/C(=C\c1ccc(C(=O)O)cc1)c1nc2sc3c(c2c(=O)[nH]1)CCCC3	.	-7.8%	14.1µM*	?	?	-20.7%
COc1cccc(N2CCN(C(=O)CCCn3c(=O)[nH]c4ccc(Br)cc4c3=O)CC2)c1	.	2.3%	?	.	?	.
Cc1cc(C(=O)NNC(=S)NC(=O)/C=C/c2ccccc2Cl)n[nH]1	?	11.8%	?	?	-20.0%	7.94µM*
CCOC(=O)c1ccc(N/C=C/C(=O)C(C)(C)C)cc1	.	6.2%	?	-6.9%	-7.0%	-0.4%
O=S(=O)(Nc1ccc2c(c1)OCCO2)c1cccc2nsnc12	-13.3%	-1.2%	-17.0%	25.1µM*	-16.8%	6.0%
CCC(=O)N1CCc2cc(Br)cc(S(=O)(=O)CCC(=O)Nc3cccc(C)c3C)c21	.	?	-1.8%	.	-9.1%	.
Cc1ccc(NC(=S)NC(NC(=O)c2ccco2)C(Cl)(Cl)Cl)cc1 (stereo unspecified)	-23.1%	-1.5%	0.5%	28.2µM*	-17.0%	2.8%
COc1ccc(NC(=O)c2c(NC(=O)C(F)(F)F)sc3c2CCCCC3)cc1	.	-0.9%	15.8µM*	.	?	.
CCCCCCCNC1=CC(=O)CC(c2ccco2)C1 (stereo unspecified)	-9.2%	-1.1%	-16.3%	25.1µM*	-12.0%	-14.1%
CCCS(=O)(=O)O	-0.3%	.	.	11.8%[13.5 µM]	.	.
CCCOc1ccc(N2C(=O)C3ON(c4ccccc4)C(CCC)C3C2=O)cc1 (stereo unspecified)	-14.7%	1.1%	-8.5%	17.8µM*	-13.3%	-3.2%
Cc1cc(C)c2[nH]c(O)c(N=NC(=S)NCC3CCCO3)c2c1 (stereo unspecified)	-15.3%	3.9%	?	0.0794µM*	-5.0%	0.4%
COc1ccc(COc2cc(-c3cccc(OC)c3)nc3ccc(NC(=O)c4ccc(Cl)cc4)cc23)cc1	?	20µM*	-10.1%	?	-12.0%	?
COCCCNc1nc(=S)[nH]c2cc(OC)c(OC)cc12	14.1µM*	0.9%	-17.2%	-7.9%	-13.7%	-7.1%
COc1cccc(/C=N/Nc2nc3ccccc3[nH]2)c1OC	.	12.4%	?	.	-26.7%	-26.0%
COc1ccccc1-n1cnnc1SCC(=O)Nc1ncc(Cl)cc1Cl	-4.3%	6.3%	7.7%	4.47µM*	6.4%	6.1%
Cc1ccc(/C(=N\O)c2oc3c(C)c4oc(=O)cc(C)c4cc3c2C)cc1	?	?	-17.0%	?	-24.1%	?
SMILES	HPGD inh	Tau fibril FP	Tau fibril ThT	ALDH1A1 inh	Tau fluor cs	JMJD2E inh
CC(Oc1ccccc1)C(=O)Nc1cccc([N+](=O)[O-])c1 (stereo unspecified)	.	-5.0%	-5.6%	-0.2%	-16.0%	-12.4%
COc1ccc(OC)c(N=C(C)C2=C(O)COC2=O)c1	-3.8%	6.1%	-6.6%	-0.5%	-10.2%	-6.1%
COc1ccc(C(=O)Nc2ccc3nc(N4CCC(C)CC4)cc(C)c3c2)cc1	.	-7.1%	?	.	5.01µM*[quencher]	.
O=C(CC(Cc1ccccc1)c1ccco1)NC1CCCCC1 (stereo unspecified)	14.1µM*	3.3%	-12.1%	-6.6%	-10.8%	6.7%
COc1cc(C2C(C#N)=C(N)Oc3cc(C)n(CC4CCCO4)c(=O)c32)cc2c1OCO2 (stereo unspecified)	-18.5%	6.2%	2.4%	25.1µM*	2.6%	-24.0%
O=C1OCCC1Sc1nc2cc(Cl)ccc2n1Cc1ccccc1 (stereo unspecified)	-20.7%	-2.7%	-17.1%	25.1µM*	-27.0%	0.7%
CN(C)/C=C/C(=O)c1nnn(C2CCCCC2)c1NC1CCCCC1	-20.6%	7.8%	?	14.1µM*	-14.7%	7.1%
Cc1cc(-c2nn(-c3ccccc3F)cc2CN2CCCC(CO)C2)c(C)s1 (stereo unspecified)	.	8.3%	7.94µM*	9.8%	-15.4%	3.2%
Cc1ccc(/C=C/C(=O)OCC(=O)NC(C)C)o1	.	-1.8%	-14.6%	3.2%	-12.6%	0.4%
Cc1nn(CC(=O)Nc2nnc(CC(=O)N3CCCC3)s2)c(=O)c2ccccc12	.	0.3%	-3.2%	1.8%	4.8%	5.0%
CSc1ccc(Cl)c(C(=O)OCC(=O)NCC(C)C)c1	14.1µM*	4.4%	-8.8%	-13.1%	-5.7%	?
CC(=O)c1ccc(O)c(CC=C(C)C)c1	.	-2.5%	-0.7%	.	-1.6%	-7.8%
COC(=O)c1sccc1NC(=S)N(C)C1CCCCC1	.	?	?	0.355µM*	-16.5%	-4.8%
CCOC(=O)NC(NC(=S)Nc1ccc(OCC)cc1)C(Cl)(Cl)Cl (stereo unspecified)	-3.0%	-1.2%	0.2%	7.3%	-5.5%	2.5%
Fc1ccccc1-n1cn[nH]c1=S	.	9.4%	3.1%	-15.5%	6.7%	-7.1%
CC1CCc2c(sc(NC(=O)c3cc(-c4ccc(F)cc4)on3)c2C(N)=O)C1 (stereo unspecified)	.	0.5%	?	.	4.1%	.
N#Cc1ccc(CN2C(=O)c3ccccc3Sc3ccc(C(=O)OCc4ccco4)cc32)cc1	.	-7.8%	-2.2%	.	-9.2%	.
Cn1c(CNC(=O)OC(C)(C)C)nnc1SCC(=O)N1CCOCC1	.	-2.2%	.	.	-2.2%	13.1%
CNc1nc(-c2c[nH]c3ccccc23)cs1	-24.2%	?	25.1µM*	7.08µM*	28.2µM*[quencher]	?

High-throughput results: PubChem BioAssay, National Center for Advancing Translational Sciences (NCATS)
